Where “and” joins values, the source holds several entries; their conditions need not be identical. Equal values may be shown once. Compounds without any hit were thinned out: in the full panel of roughly 83,000, 20% have a hit.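 96-well plates, one dose, 48 hours. Percent growth reported; active if below 10.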 A number with no mark means an inactive call. Calls of active or inactive are those of the source. Where a SMILES comes first, the peptide text is derived from it. The star is where a group is joined. Trt = c1ccc(C(c2ccccc2)(c2ccccc2)*)cc1; Cbz = O=C(OCc1ccccc1)*
Assays:
Assay in all cases: NCI-60 one-dose screen, 48 h (100 = growth as untreated, 0 = no growth, -100 = all killed)
Conditions in all cases: 10 µM unless noted
NCI-H23 lung = system: NCI-H23 lung
NCI-H226 lung = system: NCI-H226 lung
NCI-H322M lung = system: NCI-H322M lung
HOP-62 NSCLC = system: HOP-62 NSCLC
NCI-H460 lung = system: NCI-H460 lung
HOP-92 NSCLC = system: HOP-92 NSCLC
NCI-H522 lung = system: NCI-H522 lung
A549/ATCC NSCLC = system: A549/ATCC NSCLC
786-0 renal = system: 786-0 renal
COLO 205 colon = system: COLO 205 colon
DU-145 prostate = system: DU-145 prostate
K-562 leukemia = system: K-562 leukemia
MALME-3M melanoma = system: MALME-3M melanoma
MDA-MB-231 breast = system: MDA-MB-231 breast
RXF 393 renal = system: RXF 393 renal
SF-268 CNS = system: SF-268 CNS
SF-295 CNS = system: SF-295 CNS
SF-539 CNS = system: SF-539 CNS
UACC-257 melanoma = system: UACC-257 melanoma
M14 melanoma = system: M14 melanoma

Row | Compound | growth (NCI-H23 lung) | growth (NCI-H226 lung) | growth (NCI-H322M lung) | growth (HOP-62 NSCLC) | growth (NCI-H460 lung) | growth (HOP-92 NSCLC) | growth (NCI-H522 lung) | growth (A549/ATCC NSCLC) | growth (786-0 renal) | growth (COLO 205 colon) | growth (DU-145 prostate) | growth (K-562 leukemia) | growth (MALME-3M melanoma) | growth (MDA-MB-231 breast) | growth (RXF 393 renal) | growth (SF-268 CNS) | growth (SF-295 CNS) | growth (SF-539 CNS) | growth (UACC-257 melanoma) | growth (M14 melanoma)
1 | Cc1ccc(NS(=O)(=O)c2ccc(C)cc2)cc1 | 100% and 98.2% | 95.9% and 88.6% | 102% and 91.5% | 98.5% and 92.7% | 107% and 106% | 100% and 96.7% | 97.9% and 77.9% | 88.1% and 107% | 100% and 99.3% | 111% and 103% | 101% and 104% | 85.7% and 101% | 105% and 101% | 103% and 107% | 103% and 96.1% | 97.8% and 93.1% | 95.5% and 93.4% | 111% and 101% | 89.8% and 77.2% | 98% and 99.2%
2 | COc1ccc(N=N/N=c2\sc3cc(OC)ccc3n2C)cc1 | 79.6% | 81.8% | 83.9% | 86.4% | 94.9% | 71.2% | 73.8% | 69.8% | 105% | 92.2% | 91.8% | 80.8% | 109% | 90.5% | 105% | 97.6% | 83.3% | 99.4% | 80% | 110%
3 | Cc1ccnc(NC(c2ccccc2)c2ccc3cccnc3c2O)c1 (stereo not given) | 47.8% | 57.8% | 38.4% | 54.1% | 5.96% (active) | 67.8% | 7.12% (active) | 39% | 34.1% | 36.8% | 47.8% | 21.4% | 62.4% | 48.5% | 66.9% | 34.7% | 26% | 24.7% | 41.7% | 36.8%
4 | CCOc1ccc(-c2nc3ccc(-c4nc5ccc(N6CCN(C)CC6)cc5[nH]4)cc3[nH]2)cc1 | -71.7% (active) | -85.5% (active) | -84.7% (active) | -87.5% (active) | -90.7% (active) | -56.3% (active) | -65.5% (active) | -80.7% (active) | -90.6% (active) | -96.5% (active) | -100% (active) | 24.9% | -87.8% (active) | -84.2% (active) | -86.2% (active) | -83.9% (active) | -81.9% (active) | -97.9% (active) | -64.8% (active) | -85.1% (active)
5 | COC(=O)C(CSC(c1ccccc1)(c1ccccc1)c1ccccc1)NC(=O)C(CC(N)=O)NC(=O)OCc1ccccc1 (stereo not drawn) (Cbz-Asn-Cys(Trt)-OMe; configuration not given here) | 65.4% | 71.4% | 30.8% | 41.4% | 31.2% | 55.7% | 51.5% | 41.4% | 30.7% | -50.8% (active) | 13.4% | 25.4% | 27.1% | 12.5% | 34.1% | 18% | 20.1% | -22% (active) | 59.1% | -57.4% (active)
6 | Oc1c(Cl)c2ccccc2c2ccccc12 | 103% | 99.7% | 100% | 128% | 116% | 109% | 44.3% | 103% | 109% | 113% | 102% | -12.5% (active) | 123% | 95.5% | 116% | 104% | 120% | 107% | 103% | 108%
7 | O=C1NC(=O)/C(=C/C=C/c2ccccc2)S1 | 32.6% | 75.8% | 51.4% | 22.5% | 10.6% | 45.2% | 24.4% | 89.1% | 1.55% (active) | 80.7% | 50.3% | 31.1% | 60.2% | 82.5% | 66.3% | 31.8% | 14.3% | -6.41% (active) | 45.1% | 12.3%
8 | CC(=O)ON=C1C=CC(=C(C#N)c2ccccc2)C=C1 | 91.7% | 66.8% | 94.8% | 55.1% | 4.7% (active) | 33.1% | -24.2% (active) | 32.2% | 15.4% | 90.6% | 1.67% (active) | 28.1% | 83.3% | 13.9% | 35.5% | 14.1% | 39.8% | 24.5% | 30.5% | 22.2%
9 | O=Nc1ccccc1N=O | 71.9% | 88.5% | 84.2% | 96% | 93.5% | 107% | -60.8% (active) | 86.2% | 116% | 83.4% | 91.2% | 76.4% | 74.9% | 95.8% | 101% | 89.4% | 85.9% | 76.2% | 80.9% | 81.7%
10 | O=C1c2ccccc2C(=O)N1c1ccccc1 | 106% | 101% | 99.1% | 96.9% | 104% | 104% | 90.9% | 90.7% | 105% | 106% | 109% | 106% | 105% | 89.7% | 112% | 108% | 94.9% | 103% | 101% | 106%
11 | C[N+](C)=c1ccc2nc3c(cc(NCCCNc4cc5oc6cc(=[N+](C)C)ccc-6nc5c5ccccc45)c4ccccc43)oc-2c1 | -56.1% (active) | 73.2% | 25.3% | 44.4% | -56.2% (active) | 59% | 32% | 20.5% | -68.5% (active) | -64.9% (active) | -100% (active) | -0.99% (active) | 35.6% | -36.2% (active) | 58.2% | 55% | 45% | -9.59% (active) | 65.1% | 28.9%
12 | CCCCCCCCCCCCCCCCOP(=O)([O-])OCC[N+](C)(C)C | 73.6% | 31.5% | 81.8% | 19.5% | 3.97% (active) | -24.8% (active) | -55.1% (active) | 31.8% | 48.6% | 10.6% | 82.2% | 64.6% | 74.1% | 36.8% | -32.1% (active) | 32.5% | 28% | 55.9% | 76.7% | -10.6% (active)
13 | CC(=Nc1ccc(N(C)C)cc1)c1ccccc1 | 66.4% | 59.3% | 66.5% | 54.2% | 34.2% | 30.8% | 64.7% | 45.2% | 74.5% | 13.2% | 46.9% | 22.5% | 85.5% | 66.5% | 72.8% | 82.3% | 44.4% | 56.7% | 59.4% | 66.1%
14 | CC(=O)C(=Cc1ccc(C=C(C(C)=O)C(C)=O)cc1)C(C)=O | 4.19% (active) | -14.5% (active) | 102% | 83.2% | 36.2% | 81.6% | -53.9% (active) | 84.2% | 2.51% (active) | -70.9% (active) | 23.6% | 2.87% (active) | -18.6% (active) | -3.61% (active) | -58.5% (active) | 19.7% | 86.4% | -1.57% (active) | 19.1% | 4.86% (active)
15 | N#CSCc1ccc(Cl)c(CSC#N)c1 | 40.4% | 74.2% | 98.7% | 74% | 16.3% | -4.43% (active) | 13.7% | 35.5% | 32.1% | -7.52% (active) | 16.4% | 15.2% | 63.7% | 45.4% | 5.61% (active) | 36.4% | 70.7% | 15.2% | 83.1% | 9.39% (active)
